Each structure is given as a SMILES string. The campaign covered roughly 52,000 compounds. About 4,300 (8.3%) were called active. This excerpt belongs to a sample that is enriched for actives. Unmarked numbers belong to inactive results. Rule as the data show it: active = survival mostly below about 52% (no sharp cut-off); inactive = mostly above about 56%.

The assay deals with DeltatarO mutant. Kind of assay: S. aureus survival, RN4220 and DeltatarO strains – OD600, teichoic acid synthesis inhibitors, primary screen (AID 463173). To be noted: S. aureus RN4220 wild type/DeltatarO growth, OD600, 18 h, active compounds read low, screened at 18.75 µg/mL (by protocol).
With `COc1cccc(NC(=O)Cn2cc(C(=O)C3CCCCC3)c3ccccc32)c1`, the survival was 79%. Take `Cn1nc(-c2ccccc2F)c2cc(C(=O)N3CCN(c4ccccc4F)CC3)sc21`: the survival was 40%. Take `COc1ccc(CN=C(N)N=C(N)N)cc1`: the survival is 95%. As to `CCC1CN(C(=O)N2CCC(C(=O)Nc3ccccc3F)CC2)c2ccccc2O1` (stereo not drawn), the survival was 74%. As for `Cc1cc(C)c(Cn2c3ccccc3c3cnn(CC(=O)N4CCCCCC4)c(=O)c32)c(C)c1`, the figure is 9% (active); as for `CCc1ccc(NC(=O)Cn2c(=O)n(CCCC(=O)NCc3ccc4c(c3)OCO4)c(=O)c3ccccc32)cc1`, 93% (active).

For the compound `COC(=O)c1cc(-c2ccc(OC)c(OC)c2)nc2ccccc12`, the survival was 72%.

Regarding `O=C(Nc1ccc(-c2nc3cc(NC(=O)c4ccccc4Cl)ccc3o2)cc1)c1ccccc1Cl`, the survival was 83%. As for `CC(C)c1nnc(NC(=O)c2nc(S(=O)(=O)Cc3ccccc3)ncc2Cl)s1`, the figure is 46%; as for `CCc1cccc(NC(=O)CSc2ncc3c(n2)-c2ccc(Cl)cc2N(Cc2ccccc2)S3(=O)=O)c1`, 92%. For `CCc1ccc(C(=O)c2cn(Cc3ccccc3)c3cc(OC)c(OC)cc3c2=O)cc1` the value was 58%; for `Cc1ccc(CNC(=O)C2CCC(CNS(=O)(=O)c3ccc4c(c3)CCCC(=O)N4)CC2)cc1` (stereo not drawn), 79%. Turning to `COc1ccc(CCNC(=O)NCc2noc3ccccc23)c(OC)c1`, the survival was 62%.

For the compound `O=C(c1cc(S(=O)(=O)N2CCCC2)c[nH]1)N1CCN(c2cccc(Cl)c2)CC1`, the survival was 98%. With `COc1ccc(Br)cc1C(=O)Nc1ccc(-c2nc3ncccc3o2)cc1C`, the survival was 41%. As for `CCn1c(=O)cc(OCC(=O)NCc2ccc(F)cc2Cl)c2ccccc21`, the figure is 105%; as for `CCOC(=O)C1CCCN(c2c(C(=O)c3ccc(OCC)cc3)cnc3ccccc23)C1` (stereo not drawn), -3% (active); as for `CCN(CC)C(=O)Cn1c(C)c(C#N)c2ccccc21`, 96%. For the compound `CC1=C(C(=O)Nc2cccc(C)c2C)C2(CCCCC2)OC1=O`, the survival is 89%.

Turning to `CCOc1ccc(N(C(=O)c2ccc(OC)cc2)S(=O)(=O)c2ccc3c(c2)n(C)c(=O)n3C)cc1`, the survival was 37% (active). As for `NC(=O)C1CCN(S(=O)(=O)c2ccc(N3CCCCS3(=O)=O)cc2)CC1`, the figure is 116%; as for `CCc1ccc2oc(-c3ccc(C)c(NC(=O)/C=C/c4ccco4)c3)nc2c1`, 83%; as for `CCCCN(CC)CCCNC(=O)c1cc2c(=O)[nH]c3ccccc3c2n1C`, 90%. For `COc1cccc(NC(=O)C(=O)NCCc2csc(-c3ccc(C(F)(F)F)cc3)n2)c1`, the survival was 94%. Consider `Cc1cccc(C(=O)Nc2nc(-c3nnn(-c4cc(C)ccc4C)c3C)ns2)c1`, for which the survival is 94%. For `CCCS(=O)(=O)Nc1cc(-c2cn3ccc(C)cc3n2)ccc1C`, the survival was 78%. As for `Cc1ccc(C)c(NC(=O)CSc2nnc(C)n3c2cc2occc23)c1`, the figure is 66%. On to `O=c1[nH]c2ccc(NCc3ccc(-c4ccccc4)o3)cc2[nH]1`, for which the survival was 86%. For `O=C(Cn1c(C(=O)NCC2CCCO2)cc2sccc21)c1ccccc1` (stereo not drawn) the value was 103%.

In the case of `COc1cccc(CNC(=O)c2cc3c(=O)n(Cc4cccnc4)ccc3nc2C)c1`, the survival is 144%. Regarding `CC(=O)c1ccc(NC(=O)c2ncn(-c3ccccc3)n2)cc1`, the survival is 34% (active). Take `CCOC(=O)c1ccc(NC(=O)CC2Nc3ccccc3NC2=O)cc1` (stereo not drawn): the survival was 62%. For `Cc1ccc(CN(Cc2ccco2)c2cnc(S(C)(=O)=O)nc2C(=O)Nc2ccc(Br)cc2)o1` the value was 105%. For `COCCCN1C(=O)c2[nH]nc(-c3ccccc3O)c2C1c1ccc(OCc2ccccc2)cc1` (stereo not drawn) the value was 8% (active); for `CCn1ccc2c(OCC(=O)Nc3ccccc3C)cccc2c1=O`, 8% (active); for `CCOC(=O)c1ccc(Nc2c(-c3ccc(O)c(OC)c3)nc3nc[nH]n23)cc1`, 93%. Regarding `CC1CCCN(S(=O)(=O)c2cc(C(=O)NCCc3ccccc3)n(C)c2)C1` (stereo not drawn), the survival is 73%. Consider `Cc1ccccc1NC(=O)c1sc2nc3n(c(=O)c2c1C)N=C(c1ccccc1)CS3`, for which the survival is 88%. As for `CCOc1ccc(C(=O)NCC(c2ccco2)S(=O)(=O)c2ccc(C)cc2)cc1` (stereo not drawn), the figure is 88%; as for `CCCc1cc(=O)[nH]c(Nc2cc(Cl)cc(Cl)c2)n1`, 6% (active); as for `O=C1C2=C(Nc3ccccc3SC2c2c(F)cccc2Cl)c2ccccc21` (stereo not drawn), 94%. For `Cc1ccc(CCNC(=O)C2CC(=O)N(CCc3ccc(C)cc3)C2)cc1` (stereo not drawn), the survival is 101%. For the compound `COc1ccc(N(C)C(C)=O)cc1`, the survival was 91%. `COc1ccc(NC(=O)/C(C#N)=C/c2ccc(OCc3cc(=O)n4nc(C)sc4n3)cc2)cc1`: the survival was 61%. Consider `Cc1ccc(CNc2cc(C)nc3nc(-c4ccc(C)cc4)nn23)cc1`, for which the survival was 69%. On to `O=C(CSc1nc(O)cc(=O)[nH]1)Nc1ccccc1`, for which the survival is 82%. As for `O=C(CN1Cc2ccccc2C1=O)Nc1cc(F)ccc1F`, the survival was 81%.

With `COc1cc(Cl)c(C)cc1NC(=O)c1cc(S(=O)(=O)N2CCCC2)ccc1F`, the survival is 37% (active).

Consider `Cc1cn(C)c(CC(=O)Nc2cccc(Cl)c2C)c1C(=O)O`, for which the survival is 99%. `COC(=O)c1ccc(NC(=O)CCc2c(C)nn(-c3ccc(N4CCOCC4)nn3)c2C)cc1`: the survival is 78%. With `CCOc1ccc2c(c1)sc1nc(=O)n(-c3ccc(Cl)c(Cl)c3)c(=O)n12`, the survival was 88%. As for `Cc1ccccc1NC(=O)CCS(=O)(=O)c1cc(Br)cc2c1N(C(=O)C1CC1)CC2`, the figure is 96%. For `CCOc1ccc2nc3c(cc2c1)CN(CCO)C(=Nc1cccc(OC)c1)S3` the value was 47% (active); for `COc1cc(C(=O)N2CCC(c3ccncc3)CC2)cc(OC)c1OC`, 88%. For the compound `COc1ccc(-c2nc(S(=O)(=O)c3ccc(C)cc3)c(N3CCCCC3)o2)cc1`, the survival is 54%.

`CC(=O)c1ccc(NC(=O)c2nc(-c3ccccc3)n(-c3ccccc3)n2)cc1`: the survival was 87%. For `Cc1ccc(CCNC(=O)CCCn2c(=O)c3cccn3c3ccc(F)cc32)cc1`, the survival was 33% (active). Consider `COc1ccc(OCc2nnc(SCC(=O)N(C3CCCCC3)C3CCCCC3)o2)cc1`, for which the survival was 72%. For `COc1ccccc1NC(=O)CSc1nnc2c3ccccc3n(C(C)C)c2n1`, the survival is 33% (active).

Turning to `Cc1ccc(C)c(N2CCN(c3nc4ccccc4n4nnnc34)CC2)c1`, the survival is 92%. As to `FC(F)(F)c1cccc(-c2nnn3c2nc(NC2CCCCC2)c2ccccc23)c1`, the survival was 13% (active).

On to `COc1cc(NC(=O)CC2C(=O)N(c3ccc(Cl)cc3)C(=O)N2Cc2cccs2)cc(OC)c1` (stereo not drawn), for which the survival is 85%.

On to `CCc1ccccc1NC(=O)C(CC)Oc1ccccc1-c1nnc(-c2ccccc2)o1` (stereo not drawn), for which the survival was 32% (active).

As to `Cc1nc2c3ccccc3nc(NNC(=O)CCC(=O)N3CCN(c4ccccc4F)CC3)n2n1`, the survival was 79%. In the case of `Cc1cc(NC(=O)c2cc(-c3ccc(Br)cc3)on2)nn1Cc1ccc(Cl)cc1`, the survival was 155%. For the compound `O=C(Cn1nc2c(cc1=O)CCCC2)NCc1ccccc1Cl`, the survival was 144%.

Take `COc1cccc(C2C(C(=O)Nc3ccc(C)cc3C)=C(C)Nc3c(C(=O)Nc4cccc(C)c4)cnn32)c1OC` (stereo not drawn): the survival was 94%. As for `CC(=O)Nc1ccc(NC(=O)CN(C)S(=O)(=O)c2ccc3c(c2)CCCC(=O)N3)cc1`, the figure is 84%. Consider `CC(C)C(=O)Nc1nnc(S(=O)(=O)N2CCc3ccccc32)s1`, for which the survival is 78%. With `Cc1ccc(CCNC(=O)Cn2nc(-c3ccc(C)cc3)ccc2=O)cc1`, the survival is 0% (active).

Consider `COc1cccc(NC(=O)CSc2nc3ccccc3nc2N2CCOCC2)c1`, for which the survival is 54%. In the case of `CCc1ccc2nc(N(Cc3cccnc3)C(C)=O)sc2c1`, the survival is 91%.

As to `Brc1ccc(-c2cn3cc(Cc4ccccc4)sc3n2)cc1`, the survival is 64%.

Turning to `CCCc1cc(=O)oc2cc(C)c3c(C(C)(C)C)coc3c12`, the survival was 88%. As for `CCCN1C(C(=O)c2ccccc2)=C(OC(=O)c2ccc(C)cc2)c2ccccc2S1(=O)=O`, the figure is 52%; as for `CCOC(=O)c1cc2c(ccn2-c2ccc(F)cc2)n1CC(=O)c1ccc2c(c1)OCCO2`, 100%; as for `CN(C)CCCNc1cn[nH]c(=O)c1Cl`, 93%. As to `COc1ccc(N2CCN(CC(O)COc3c(OC)cccc3OC)CC2)cc1` (stereo not drawn), the survival was 71%. Regarding `Cn1c(=O)c2c(nc(NCCCCO)n2Cc2ccccc2Cl)n(C)c1=O`, the survival was 63%.

On to `COC(=O)c1ccccc1NC(=O)c1oc2ccc3c(c2c1C)C(=O)CC(C)(C)O3`, for which the survival is 80%. With `CCCC1=Nc2cc(C(=O)NCCc3ccc(OC)cc3OC)ccc2Sc2ccccc21`, the survival was 99%.

Turning to `COc1ccccc1-c1nnc(SCCOc2ccccc2C)o1`, the survival was 73%. For `CCCNC(=O)CN1C(=O)COc2ccc(S(=O)(=O)N3CCCC3)cc21`, the survival is 86%. Regarding `COc1ccc(NC(=O)Cn2c(=O)n(-c3cccc(C)c3)c(=O)c3c2c2cc(C)ccc2n3C)cc1OC`, the survival is 79%. Regarding `CCCOc1ccc(C(=O)Nc2cccc(NC(=O)c3cccc(Cl)c3)c2)cc1`, the survival is 70%. As for `Cc1nn(C(C)C(=O)Nc2ccccc2C(F)(F)F)c(=O)c2c1sc1ccccc12` (stereo not drawn), the survival is 107%. Consider `CCOC(=O)N1CCc2c(sc3c2c(=O)n(-c2ccc(Cl)cc2)c(=O)n3CC(C)C)C1`, for which the survival is 94%. For `COc1cc2c(-c3ccccc3O)nc3c(c(C)nn3-c3ccccc3)c2cc1OC` the value was 68%. As for `CCOC(=O)N1CCC(NC(=O)c2c(C)nn(-c3cccc(C)c3)c2-n2cccc2)CC1`, the figure is 89%; as for `Cc1ccc(-c2cn3c(n2)sc2cc(C(=O)NCCC4=CCCCC4)ccc23)cc1`, 56%. Take `O=C(O)c1ccc(N=NSCCO)cc1`: the survival was 79%. Consider `CCOC(=O)c1cc(S(=O)(=O)Nc2cc(C)c(Cl)cc2OC)[nH]n1`, for which the survival is 77%. `CCOC(=O)CN(Cc1ccccc1)C(C(=O)NC1CCCCC1)c1ccc(C)cc1` (stereo not drawn): the survival is -3% (active).

The record behind these values is PubChem BioAssay AID463173 (ICCB-Longwood Screening Facility, Harvard Medical School, 2010).
